In the supplement of paper PMC10981050:
Values joined by “and” are separate entries in the source; they are usually repeats but may differ in a detail not shown here. Equal entries are not always repeated.

Assays:
Experiment in all cases: cell viability relative to vehicle control; higher = less cytotoxic
Conditions in all cases: 10 µM
K562 = test system: K562
Procedure, shortened: (§1)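 Mutant clones made by CRISPR editing and their isogenic wild-type counterparts, from four leukaemia lines, were exposed to a single 10 µM dose of each library compound for 48 h. The supernatant was then removed and CellTiter-Glo luminescence was read. Viability was reported as percent of the on-plate vehicle control.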

MARIMO = test system: MARIMO
Procedure, shortened: as §1

MOLM14 = test system: MOLM14
Procedure, shortened: as §1

OCI-AML2 = test system: OCI-AML2
Procedure, shortened: as §1

Structure (SMILES): CCCCCCCCCCCC[N+](C)(C)CCOc1ccccc1 [Domiphen Bromide]
- cell viability (K562; SRSF2 genotype: SRSF2 P95H/wt): 7.02% and 4.79%
- cell viability (K562; SRSF2 genotype: SRSF2 wt/wt): 5.16%
- cell viability (MARIMO; SRSF2 genotype: SRSF2 P95H/wt): 0.45%
- cell viability (MARIMO; SRSF2 genotype: SRSF2 wt/wt): 0.55%
- cell viability (MOLM14; SRSF2 genotype: SRSF2 P95H/wt): 0.35%
- cell viability (MOLM14; SRSF2 genotype: SRSF2 wt/wt): 0.39%
- cell viability (OCI-AML2; SRSF2 genotype: P95H/wt): 0.4%
- cell viability (OCI-AML2; SRSF2 genotype: wt/wt): 0.43%

Structure (SMILES): COc1cc(C(=O)O)ccc1NC(=O)[C@@H]1N[C@@H](CC(C)(C)C)[C@](C#N)(c2ccc(Cl)cc2F)[C@H]1c1cccc(Cl)c1F [Idasanutlin (RG-7388)]
- cell viability (K562; SRSF2 genotype: SRSF2 P95H/wt): 96.7% and 98.2%
- cell viability (K562; SRSF2 genotype: SRSF2 wt/wt): 86.3%
- cell viability (MARIMO; SRSF2 genotype: SRSF2 P95H/wt): 116%
- cell viability (MARIMO; SRSF2 genotype: SRSF2 wt/wt): 131%
- cell viability (MOLM14; SRSF2 genotype: SRSF2 P95H/wt): 86.5%
- cell viability (MOLM14; SRSF2 genotype: SRSF2 wt/wt): 102%
- cell viability (OCI-AML2; SRSF2 genotype: P95H/wt): 102%
- cell viability (OCI-AML2; SRSF2 genotype: wt/wt): 118%

Structure (SMILES): O=C(NCc1ccccc1)c1csc(Nc2ccncn2)n1 [Thiazovivin]
- cell viability (K562; SRSF2 genotype: SRSF2 P95H/wt): 100% and 101%
- cell viability (K562; SRSF2 genotype: SRSF2 wt/wt): 100%
- cell viability (MARIMO; SRSF2 genotype: SRSF2 P95H/wt): 80.5%
- cell viability (MARIMO; SRSF2 genotype: SRSF2 wt/wt): 94.7%
- cell viability (MOLM14; SRSF2 genotype: SRSF2 P95H/wt): 37.8%
- cell viability (MOLM14; SRSF2 genotype: SRSF2 wt/wt): 86.8%
- cell viability (OCI-AML2; SRSF2 genotype: P95H/wt): 46%
- cell viability (OCI-AML2; SRSF2 genotype: wt/wt): 49.5%

Structure (SMILES): CCN(c1cc(-c2ccc(CN3CCOCC3)cc2)cc(C(=O)NCc2c(C)cc(C)[nH]c2=O)c1C)C1CCOCC1 [Tazemetostat (EPZ-6438)]
- cell viability (K562; SRSF2 genotype: SRSF2 P95H/wt): 92.9% and 95%
- cell viability (K562; SRSF2 genotype: SRSF2 wt/wt): 94.2%
- cell viability (MARIMO; SRSF2 genotype: SRSF2 P95H/wt): 93.3%
- cell viability (MARIMO; SRSF2 genotype: SRSF2 wt/wt): 102%
- cell viability (MOLM14; SRSF2 genotype: SRSF2 P95H/wt): 89.5%
- cell viability (MOLM14; SRSF2 genotype: SRSF2 wt/wt): 93.3%
- cell viability (OCI-AML2; SRSF2 genotype: P95H/wt): 105%
- cell viability (OCI-AML2; SRSF2 genotype: wt/wt): 99.6%

Structure (SMILES): COc1cc2ncnc(Nc3cccc(Cl)c3F)c2cc1OC(=O)N1CCN(C)C[C@H]1C
- cell viability (K562; SRSF2 genotype: SRSF2 P95H/wt): 84.8% and 93.4%
- cell viability (K562; SRSF2 genotype: SRSF2 wt/wt): 101%
- cell viability (MARIMO; SRSF2 genotype: SRSF2 P95H/wt): 104%
- cell viability (MARIMO; SRSF2 genotype: SRSF2 wt/wt): 106%
- cell viability (MOLM14; SRSF2 genotype: SRSF2 P95H/wt): 77.9%
- cell viability (MOLM14; SRSF2 genotype: SRSF2 wt/wt): 87.3%
- cell viability (OCI-AML2; SRSF2 genotype: P95H/wt): 89.8%
- cell viability (OCI-AML2; SRSF2 genotype: wt/wt): 75.7%
